Screening results: PubChem, several laboratories
14-3-3 Bad inh = inhibitors of 14-3-3 zeta/Bad binding, primary screen, biochemical, TR-FRET, bovine 14-3-3 zeta. 14-3-3 protein zeta/delta (Bos taurus), P63103. TR-FRET 14-3-3zeta/Dy647-pBad peptide displacement, 1 h. inhibition, % at 21.7 µM. actives 0.71% (n = 220,000). AID 781, 2007;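 active = inhibition above about 70%, limit read from the data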;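 note: 0% = full 14-3-3 plus peptide FRET controls and 100% = background without 14-3-3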
Target sequence (P63103 whole entry, looked up): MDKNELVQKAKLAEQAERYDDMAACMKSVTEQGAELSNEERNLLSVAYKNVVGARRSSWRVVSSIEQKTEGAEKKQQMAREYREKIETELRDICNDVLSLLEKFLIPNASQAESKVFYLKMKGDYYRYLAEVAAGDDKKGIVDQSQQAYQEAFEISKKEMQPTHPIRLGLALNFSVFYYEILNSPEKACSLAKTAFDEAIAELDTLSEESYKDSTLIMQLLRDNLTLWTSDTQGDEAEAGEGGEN
PABP FP inh = PABP poly(A) RNA binding inhibitors, primary screen, biochemical, fluorescence polarization, uHTS; Polyadenylate-binding protein 1 (Homo sapiens), P11940; calls only at 35 µM; actives 1% (n = 290,000); AID 2014, 2009;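 note: calls also rest on retests at 20 µM and on dose response follow-up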
eIF4H FP inh = human eIF4H binding inhibitors, primary screen, translation initiation inhibitor project, biochemical, uHTS, fluorescence polarization; AID 2012, 2009; actives 0.94% (n = 290,000); Eukaryotic translation initiation factor 4H (Homo sapiens), Q15056; inhibition, % at 35 µM; eIF4H fluorescence polarization binding assay;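 note: calls also rest on retests at 20 µM and on dose response follow-up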
PABP1 MLLE inh = inhibitors of PABP1 MLLE–PAM2 peptide binding, primary screen, biochemical, fluorescence polarization, FITC-PAM2, GST-MLLE; Polyadenylate-binding protein 1 (Homo sapiens), P11940; inhibition, % at 20 µM; actives 0.36% (n = 360,000); AID 588489, 2011; in the data active = inhibition above about 35%, passing the limit was not always enough;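 note: plate controls were DMSO wells with GST-MLLE for no effect and wells lacking GST-MLLE protein for full effect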
eIF4E 4G PPI = eIF4E–eIF4G protein interaction inhibitors, primary screen, biochemical, uHTS, TR-FRET, eIF4GI fragment; actives 0.37% (n = 220,000); TR-FRET eIF4E-eIF4GI(517-606) binding, 2 h; inhibition, % at 21.7 µM;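 active = inhibition above about 30%, limit read from the data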;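 note: 0% = full FRET control wells and 100% = background wells lacking eIF4GI fragment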
* marks the source's active call; other numbers are inactive results; i = inactive; ? = inconclusive; . = no result given; + = active, no number; [ ] = dose if it differs, or a comment. Most compounds without a hit are left out; they make up all but 1.9% or so of the library. Unless noted, the rule behind the calls is not given here.

SMILES	14-3-3 Bad inh	PABP FP inh	eIF4H FP inh	PABP1 MLLE inh	eIF4E 4G PPI
Cn1c(=O)oc2cc(S(=O)(=O)N3CCN(c4ccc(F)cc4)CC3)ccc21	0.1	i	28.1	-5.6	0.5
Cc1cc(/C([O-])=C(/C(=S)Nc2ccccc2)[n+]2ccccc2)c(C)n1-c1ccccc1	-10.1	+	60.8*	-21.5	-22.8
N#C/C(=C/c1ccco1)C(N)=S	-3.8	+	56.9*	14.7	-1.4
O=C(COc1ccc([N+](=O)[O-])cc1)Nc1ccc(C(=O)Nc2ccccc2C(=O)O)cc1	11.7	i	-8.2	16.8	2.4
N#Cc1ccccc1S(=O)(=O)N1CCN(CC(O)c2ccccc2)CC1 (centres undefined)	13.3	i	7.2*	9.4	-2.4
COc1ccccc1N1CCN(/N=C\c2ccccc2)CC1	.	i	-4.7	12.7	.
CCN1CCc2nc3ccccc3c(C(=O)Nc3ccc(F)cc3)c2C1	-2.2	i	15.0	-4.8	-5.8
NCCCCc1cn(CC(=O)N2CCNCC2)nn1	-3.5	+	7.1	5.5	0.7
Cc1ccc2cc(CCNC(=O)c3ccco3)c(=O)[nH]c2c1C	21.1	+	?	9.1	-2.8
Oc1ccc(N=Cc2ccc(OCc3ccccc3)cc2)cc1	-11.8	+	94.8*	14.6	-2.8
Cc1ncc(C[n+]2csc(CCOC(=O)CC3C4CC5CC(C4)CC3C5)c2C)c(N)n1 (centres undefined)	34.1	+	27.9	14.9	7.1
CC(C)c1nc2sc3c(SCC(=O)NCc4ccco4)ncnc3c2c2c1CCC2	-12.1	i	14.0*	3.7	-89.0
O=[N+]([O-])c1cccc(-c2noc(-c3cccs3)n2)c1	-11.3	i	-1.9	9.1	3.5
Cc1ccnc(NC(=O)c2cccs2)c1	85.9*	i	-8.1	10.2	-0.9
Cc1ccc2[nH]c(=O)c(C(c3nnnn3CC3CCCO3)N3CCc4ccccc4C3)cc2c1 (centres undefined)	.	i	-2.7	77.7*	.
O=C(CSc1ncnc2sc3c(c12)CCCCC3)NCc1ccco1	5.7	i	-2.1	2.5	-7.3
O=C(CCS(=O)(=O)c1ccc(Br)cc1)NCCc1ccccc1	.	i	82.2	2.1	.
COc1ccc(-c2csc(NC(=O)C3=COCCO3)n2)c(OC)c1	.	.	.	7.5	.
CCn1cc(CN2CCC(n3nccc3NC(=O)Cc3ccccc3)CC2)c(C)n1	.	i	5.4	-0.7	.
COc1ccc(C(=O)N2CCC(N3CCN(c4ccccc4)CC3)CC2)cc1	89.1*	i	-5.3	-10.0	1.0
Cc1ccc2nc(NCc3ccco3)c(C=NCc3ccco3)c(=O)n2c1	-6.2	+	67.8*	-0.1	-4.5
O=C(/C=C/c1ccco1)N1CCN(c2ncccn2)CC1	-0.4	i	43.7	68.3*	22.7
O=[N+]([O-])C(/C=C(\Cl)[N+](=O)[O-])=C1N(Cc2ccc(Cl)nc2)CCN1Cc1ccc(Cl)nc1	5.5	+	?	-82.3	-7.3
Cc1ccccc1C(=O)NC(=S)Nc1ccc(Cc2ccncc2)cc1	-11.0	i	-8.2	25.3	2.7
COc1ccccc1CCNC(=O)CNC(=O)Cc1cccc2ccccc12	.	i	-6.0	9.1	.
SMILES	14-3-3 Bad inh	PABP FP inh	eIF4H FP inh	PABP1 MLLE inh	eIF4E 4G PPI
CCOC(=O)C1CCCN(c2ncnc3c2oc2ccccc23)C1 (centres undefined)	82.7*	i	11.4	-3.4	6.8
O=C1Nc2ccccc2C(=O)C1(Cl)Cc1ccccc1 (centres undefined)	28.1	i	-0.1	-95.2	38.4*
Cc1c(N2C(=O)/C(=C3/C(=O)N(C)c4ccccc43)SC2=S)c(=O)n(-c2ccccc2)n1C	2.3	i	3.9	31.7	-3.1
Cn1c(SCc2c(F)cccc2Cl)nc2c(c1=O)SCC2	-10.9	i	-5.5	15.2	-3.8
O=C(NC(=S)Nc1cc([N+](=O)[O-])ccc1O)c1cccnc1	-6.5	i	6.8	41.7*	-0.8
OCC1CCCN(C(=S)Nc2ccc(OC(F)F)cc2)C1 (centres undefined)	-16.6	i	-0.6	-62.7	1.4
CC(=O)C1=C(c2ccccc2)OC(N)=C(C#N)C1c1ccc(O)cc1 (centres undefined)	-15.3	i	-1.7	10.7	51.0*[fluorescence artefact?]
CC(C)[C@@H]1NC(=O)c2cc([N+](=O)[O-])cc(I)c2NCC[C@@H](C(N)=O)NC(=O)[C@H](CO)NC1=O	2.5	i	6.9	.	8.6
COc1ccc(OC)c(NC(=O)CCN2C(=O)c3ccccc3C2=O)c1	.	i	20.5	15.2	.
O=C(CCc1n[nH]c(=O)[nH]c1=O)N/N=C/c1ccco1	-4.9	+	77.4*	-1.1	13.1
Cc1oc(-c2ccccc2)nc1C(=O)O	-9.7	i	-4.2	4.8	-0.5
Cc1ccc(-c2nc(N/N=C/c3cccnc3)c3ccccc3n2)cc1	-1.1	i	8.5	5.8	-3.7
O=C1NC(=S)N(c2cccc(Cl)c2)C12CCCCC2	-1.2	i	-17.6	-113.5	-4.5
COc1cccc(C(=O)N2CCN(C3CCC(c4ccccc4)CC3)CC2)c1 (centres undefined)	74.6*	i	1.7	7.3	6.4
N#C/C(=C\c1cc(O)c(O)c(O)c1)C(N)=O	9.4	+	53.5*	-12.3	4.8
C=CCNc1nc(-c2ccc(OC)cc2OC)cs1	76.4*	i	-10.2	14.9	8.2
COC(C[C@H]1O[C@H]1[C@H](O)[C@H](C)OCc1ccccc1)OC	-5.0	i	4.3	-2.8	-5.8
CC1(C(=O)NS(=O)(=O)c2ccc(Cl)cc2)CCN1C(=O)C/C=C/c1ccccc1 (centres undefined)	.	.	.	-7.7	.
O=[N+]([O-])c1ccc(C2=Nn3cnnc3SC2)cc1	6.9	i	-5.6	27.5	62.4*
COC1=C/C(=C/c2c(N)n3cc(C)sc3nc2=O)C=CC1=O	3.2	i	60.2*	-147.7	-2.7
O=C(CN(c1ccccc1)S(=O)(=O)c1ccccc1)N/N=C/c1ccco1	-6.6	i	18.2	-5.0	5.6
CC(=O)c1ccc(NC(=O)CSc2nnc(-c3ccco3)c(-c3ccco3)n2)cc1	8.3	i	99.9	31.5	11.9
Nc1nc2ncc(C(=O)c3cc(F)ccc3O)cc2s1	0.1	i	-9.7	-15.5	-3.4
O=C(Cn1cnnn1)Nc1cccc(S(=O)(=O)N2CCCCC2)c1	-14.1	i	19.3*	-2.8	2.4
CN(CC(=O)Nc1cccc(F)c1)C(=O)/C=C/c1cn(Cc2ccccc2)nc1-c1cccnc1	.	.	.	-30.0	.
CC1(C)CC(=O)c2sc(NS(C)(=O)=O)nc2C1	71.1*	i	-3.3	-2.9	2.0
